# From ChEMBL document CHEMBL3988442, “University of Dundee, Small-Polar-MMV Screening Library” (2021)
# In all, about 69,000 compounds went through this assay and about 1,000 (1.4%) showed an effect of 50% or more. The list comes from a sample in which strong results are over-represented; it also holds similar structures and randomly drawn compounds.
# System: Leishmania donovani
# Assay: Leishmania intramacrophage assay
# Format: functional, organism-based
# Parameters: scale not given: in the data most compounds retested in dose-response had high values
structure (smiles),measurement,setting,value
O=C1CCCN1c1cccc(CNCc2nc(-c3ccco3)no2)c1,Percent Effect,"30.3 µM, […]",-19.6%
Cc1ccc2[nH]c(CN(C)Cc3ccccc3C(=O)O)nc2c1,Percent Effect,"30.3 µM, […]",25.21%
Cc1ccc2nc(CN(C)Cc3n[nH]c4c3CCCCC4)[nH]c2c1C,Percent Effect,"30.3 µM, […]",99.15%
Cc1ccc2[nH]c(CN(C)Cc3n[nH]c4c3CCC4)nc2c1,Percent Effect,"30.3 µM, […]",65.71%
CN(Cc1cc2n(n1)CCNC2)Cc1n[nH]c2c1CCCCC2,Percent Effect,"30.3 µM, […]",33.41%
Cc1ccc2nc(CN(C)Cc3[nH]nc4c3CCC4)[nH]c2c1C,Percent Effect,"30.3 µM, […]",40.9%
COc1nc2cc(C)ccc2cc1CN(C)Cc1n[nH]c2c1CCCC2,Percent Effect,"30.3 µM, […]",19.2%
CC(C)C(C(=O)N1CCN(c2ccncc2)CC1)n1cncn1 (stereo unspecified),Percent Effect,"30 µM, 30.03 µM",24.05%
CCOc1ccc(Cl)c(C(=O)N2CCCN(CC(N)=O)CC2)n1,Percent Effect,30 µM,-7.749%
N#Cc1cc2c(=O)n(CC(O)Cc3ccccc3)ccc2[nH]c1=O (stereo unspecified),Percent Effect,"30.3 µM, […]",33.38%
N#Cc1cc2c(=O)n(CC(O)C(F)(F)F)ccc2[nH]c1=O (stereo unspecified),Percent Effect,"30.3 µM, […]",28.06%
N#Cc1cc2c(=O)n(CC(O)c3cccc(O)c3)ccc2[nH]c1=O (stereo unspecified),Percent Effect,"30.3 µM, […]",52.32%
Cc1cnc(N2CCC3(CC(=O)N(Cc4csc(C)n4)C3)C2)nc1.O=C(O)C(F)(F)F (stereo unspecified),Percent Effect,"30.3 µM, […]",-11.16%
CN1CCNC(=O)C12CCN(Cc1ccco1)CC2.O=C(O)C(F)(F)F.O=C(O)C(F)(F)F,Percent Effect,"30.3 µM, […]",23.48%
COCCC(=O)N1CCC2(CCN(Cc3ccc(C)cc3)CC2)C1.O=C(O)C(F)(F)F,Percent Effect,"30.3 µM, […]",52.88%
CC(=O)N1CCC12CCN(Cc1ccco1)CC2.O=C(O)C(F)(F)F,Percent Effect,"30.3 µM, […]",4.08%
CN1CCOCC12CCN(Cc1ccoc1)CC2.O=C(O)C(F)(F)F.O=C(O)C(F)(F)F,Percent Effect,"30.3 µM, […]",10.68%
O=C(O)C(F)(F)F.c1cnc(N2CCOC3(CCN(CC4CCOC4)CC3)C2)nc1 (stereo unspecified),Percent Effect,"30.3 µM, […]",38.06%
Cc1ccc(CN2CCOC3(CCN(CC4CCOC4)CC3)C2)cc1.O=C(O)C(F)(F)F.O=C(O)C(F)(F)F (stereo unspecified),Percent Effect,"30.3 µM, […]",54.23%
Cc1ccc(CN2CCC3(CC2)CCN(Cc2ccco2)CC3)cc1.O=C(O)C(F)(F)F.O=C(O)C(F)(F)F,Percent Effect,"30.3 µM, […]",86.21%
COCC(=O)N1CCC2(CCN(Cc3ccc(C)cc3)CC2)CC1.O=C(O)C(F)(F)F,Percent Effect,"30.3 µM, […]",16.03%
COCCC(=O)N1CCC2(CCN(Cc3cccc(F)c3)CC2)C1.O=C(O)C(F)(F)F,Percent Effect,"30.3 µM, […]",10.96%
COCCC(=O)N1CC2(CCN(Cc3cccc(Cl)c3)CC2)C1.O=C(O)C(F)(F)F,Percent Effect,"30 µM, 30.03 µM",20.28%
Cc1ccc(CN2CCC3(CC2)CCN(Cc2ccoc2)CC3)cc1.O=C(O)C(F)(F)F.O=C(O)C(F)(F)F,Percent Effect,"30.3 µM, […]",75.99%
Cc1cc(C(=O)N2C[C@@H]3OCCN(CCN4CCCC4)[C@@H]3C2)c(C)o1.O=C(O)C(F)(F)F,Percent Effect,"30.3 µM, […]",6.684%
Cc1cc(C(=O)Nc2ccc3c(ccn3CCN3CCOCC3)c2)on1,Percent Effect,"30.3 µM, […]",-2.631%
CC(C)SCC(=O)N1CCc2c(nc(N(C)C)nc2N(C)C)C1,Percent Effect,"30 µM, 30.03 µM",7.439%
CC(C)C(C)(C#N)NC(=O)Cn1cc(C(N)=O)c(-c2ccccc2)n1 (stereo unspecified),Percent Effect,"30.3 µM, […]",-11.84%
CCOCC(=O)NCCn1ccc(-c2ccccn2)n1,Percent Effect,"30.3 µM, […]",14.51%
CCOc1ccc(Cl)cc1C(C(=O)O)N1CCOCC1 (stereo unspecified),Percent Effect,"30.3 µM, […]",26.6%
CC(Cn1cncc1-c1cnn(C2CCCCC2)c1)N1CCCCC1.Cl (stereo unspecified),Percent Effect,"30.3 µM, […]",20.46%
CC(O)CN1CCN(C(=O)CN(C)c2ccc(C#N)cn2)CC1 (stereo unspecified),Percent Effect,"30.3 µM, […]",-1.14%
Cc1ccc(CN2CCOC3(COCCN(Cc4ccncc4)C3)C2)o1.O=C(O)C(F)(F)F.O=C(O)C(F)(F)F.O=C(O)C(F)(F)F (stereo unspecified),Percent Effect,"30.3 µM, […]",5.942%
CN(C)CC(=O)N1CCC2(CCc3cc(-c4cccnc4)ccc32)CC1.O=C(O)C(F)(F)F.O=C(O)C(F)(F)F,Percent Effect,"30.3 µM, […]",37.66%
Cc1ccc(CN2CCCC3(CCN(Cc4ccoc4)CC3)C2)cc1.O=C(O)C(F)(F)F.O=C(O)C(F)(F)F,Percent Effect,"30.3 µM, […]",70.84%
Cc1ccc(CN2CCC3(CCN(Cc4ccncc4)CC3)CC2)cc1,Percent Effect,"30.3 µM, […]",75.36%
O=C(O)C(F)(F)F.O=C(O)C(F)(F)F.c1cncc(-c2ccc3c(c2)CCC32CCN(Cc3ccco3)CC2)c1,Percent Effect,"30.3 µM, […]",59.2%
CS(=O)(=O)N1CCOCC2(CN(Cc3ccco3)CCO2)C1.O=C(O)C(F)(F)F (stereo unspecified),Percent Effect,"30 µM, 30.03 µM",-12.04%
COCCC(=O)N1CC2(CCN(Cc3ccncc3)CC2)C1,Percent Effect,"30.3 µM, […]",34.97%
O=C(O)C(F)(F)F.O=C(O)C(F)(F)F.O=C(O)C(F)(F)F.c1coc(CN2CCOC3(COCCN(Cc4ccncc4)C3)C2)c1 (stereo unspecified),Percent Effect,"30.3 µM, […]",52.19%
O=C(O)C(F)(F)F.O=C(O)C(F)(F)F.c1cncc(-c2ccc3c(c2)CCC32CCN(Cc3nccs3)CC2)c1,Percent Effect,"30.3 µM, […]",20.15%
Cn1ccnc1CN1CCC2(CC1)CCN(Cc1ccoc1)C2.O=C(O)C(F)(F)F.O=C(O)C(F)(F)F,Percent Effect,"30.3 µM, […]",10.21%
Cc1ccc(CN2CCN(Cc3ccncc3)CC2=O)cc1,Percent Effect,"30.3 µM, […]",-11.56%
COCCN1CC[C@@H]2O[C@@H](COCC(=O)N3CCCC3)CC[C@@H]21.O=C(O)C(F)(F)F,Percent Effect,"30 µM, 30.03 µM",27.81%
CO[C@H]1CO[C@@]2(CCCN(C(=O)N(C)C)C2)C1,Percent Effect,"30.3 µM, […]",25.22%
O=C(NCCCn1nc2ccccn2c1=O)NCCC1CCC1,Percent Effect,"30.3 µM, […]",27.05%
CCNc1cc2c(nn1)CCN(C(=O)c1ccc3cc[nH]c3c1)C2,Percent Effect,"30 µM, 30.03 µM",18.46%
COc1cccc(-c2noc(-c3ccc(NCCCO)nc3)n2)c1OC,Percent Effect,"30.3 µM, […]",59.5%
CN(C)CCNc1ccc(-c2nc(COc3ccccc3)no2)cn1,Percent Effect,"30.3 µM, […]",58.19%
CC(C)(CO)Nc1ccc(-c2nc(-c3ccccc3F)no2)cn1,Percent Effect,"30.3 µM, […]",-6.29%
CNCCNc1ccc(-c2nc(-c3cccc(OC)c3OC)no2)cn1,Percent Effect,"30.3 µM, […]",11.62%
OC[C@@H]1CCCN1c1ccc(-c2nc(COc3ccccc3)no2)cn1,Percent Effect,"30.3 µM, […]",-6.4%
CSCC[C@@H](CO)Nc1ccc(-c2nc(-c3ccccc3F)no2)cn1,Percent Effect,"30.3 µM, […]",-35.38%
COc1cccc(-c2noc(-c3ccc(NCCCN)nc3)n2)c1OC,Percent Effect,"30.3 µM, […]",10.02%
CN(C)CCN(C)c1ccc(-c2nc(COc3ccccc3)no2)cn1,Percent Effect,"30.3 µM, […]",42.47%
CN(C)CCNc1ccc(-c2nc(-c3ccccc3F)no2)cn1,Percent Effect,"30.3 µM, […]",51.45%
